From ChEMBL document CHEMBL3988442, “University of Dundee, Small-Polar-MMV Screening Library” (2021)

Experiments:
[1] = target: T1, Aspartate--tRNA(Asp/Asn) ligase (Mycobacterium tuberculosis (strain ATCC 25618 / H37Rv)) (UniProt P9WFW3); experiment: Assay for Asp RNA synthetase-1 from Mycobacterium tuberculosis; format: functional; parameters: scale not given: direction of the effect not stated beside the values; conditions: 30 µM; note: in the data most compounds retested in dose-response had high values
T1 sequence (whole entry): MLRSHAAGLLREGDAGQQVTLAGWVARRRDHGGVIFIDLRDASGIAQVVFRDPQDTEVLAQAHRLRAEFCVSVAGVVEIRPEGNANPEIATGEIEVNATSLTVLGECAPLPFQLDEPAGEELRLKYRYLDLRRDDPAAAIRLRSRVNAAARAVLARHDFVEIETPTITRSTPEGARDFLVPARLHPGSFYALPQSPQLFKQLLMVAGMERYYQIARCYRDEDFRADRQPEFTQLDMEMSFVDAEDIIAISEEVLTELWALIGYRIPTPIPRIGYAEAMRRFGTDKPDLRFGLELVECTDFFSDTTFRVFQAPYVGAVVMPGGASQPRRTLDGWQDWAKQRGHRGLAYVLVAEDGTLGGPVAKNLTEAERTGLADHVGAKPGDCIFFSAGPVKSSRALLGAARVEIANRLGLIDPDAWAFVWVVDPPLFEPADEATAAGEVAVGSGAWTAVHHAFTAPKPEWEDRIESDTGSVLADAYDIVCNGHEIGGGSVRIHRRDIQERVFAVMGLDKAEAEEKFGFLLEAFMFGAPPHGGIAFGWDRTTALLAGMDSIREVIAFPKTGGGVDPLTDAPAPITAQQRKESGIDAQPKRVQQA

[2] = target: Shiga toxin 2 (Escherichia coli O157:H7) (UniProt P09385+P09386); experiment: E. coli 0.157:H7 Shiga Toxin SOP - stx2 screening assay; format: functional; parameters: scale not given: direction of the effect not stated beside the values; conditions: 30 µM

Row | Compound | Percent Effect [1] [%] | Percent Effect [2] [%]
1 | O=C(NCc1ccccn1)Nc1cc(C(F)(F)F)c[nH]c1=O | 1.37 | -24.9
2 | Cc1cc(C(=O)N2C[C@@H]3COC[C@]3(COCc3cccnc3)C2)no1 | 0.918 | -6.54
3 | CCN(CC)C(CNC(=O)c1ccc(S(C)(=O)=O)cc1)c1ccco1 (centres undefined) | -0.521 | -4.44
4 | CCN(Cc1cccc2c1OCO2)C(=O)Nc1ccncc1 | -0.0463 | -14.2
5 | CCOc1ccccc1C(CC(=O)Nc1ccccc1F)NC(C)=O (centres undefined) | -4.12 | 31.5
6 | Cn1cc(C(=O)Nc2ccc3c(c2)CN(C(=O)c2ccco2)CC3)nn1 | 5.79 | -88.9
7 | O=C(Cc1ccsc1)N1C[C@@H]2CN(Cc3ccoc3)CCO[C@@H]2C1 | -1.48 | -6.92
8 | Cc1ncc2c(n1)CN(CC(=O)Nc1nncs1)CC2 | -3.23 | -20.4
9 | O=C(CN1CCC(c2ccnn2CCO)CC1)NCc1cccs1 | -1.91 | -10
10 | COc1ccc(NC(=O)NCC(O)c2ccc(F)cc2F)c(OC)c1 (centres undefined) | 1.18 | -4.16
11 | O=C(C1CCC1)N1CCn2c(COc3ncccn3)nnc2C1 | -0.503 | -1.29
12 | COCCOc1ccc(NC(=O)N(C)Cc2ccsc2)cn1 | 0.514 | -8.11
13 | CS(=O)(=O)N1CCN(CC(O)COc2ccc(F)cc2)CC1 (centres undefined) | 1.99 | 26.7
14 | Cc1nc(Nc2nccs2)cc(C2CCCN2C2CCOCC2)n1 (centres undefined) | -3.08 | 3.58
15 | CC(C)(C)c1cn2nc(N3CCC[C@@H]3CO)sc2n1 | -3.63 | -8.45
16 | CCc1noc(C(C)N2CCN(Cc3nc(C)c(C)o3)CC2)n1 (centres undefined) | -6.81 | 10.2
17 | O=C(NCCOc1ccc2c(c1)CCC2)N1CCS(=O)(=O)CC1 | -1.48 | -52.5
